This note sets out measurements from PubChem BioAssay AID1724 (National Center for Advancing Translational Sciences (NCATS), 2009).

Each structure is given as a SMILES string. Results filed as inconclusive are left out. Unmarked numbers belong to inactive results. Active and inactive are the calls of the source. Calls follow the shape of the dose curve; as a rule, active = well fitted inhibition curve with a large enough effect; inconclusive = small, poorly fitted or top-dose-only effect, or effect the other way; inactive = no such curve, though single readings can be large or run the other way.

This test in a line: Confirmation Concentration-Response Assay for Inhibitors of the ERK Signaling Pathway using a Homogeneous Screening Assay. As to conditions: HEK293 cells, hormone-stimulated phospho-ERK AlphaScreen; series mostly up to 40.9 µM; activity change, negative = inhibition: at the top concentration. An excerpt: qHTS Assay for Inhibitors of the ERK Signaling Pathway using a Homogeneous Screening Assay
NIH Chemical Genomics Center [NCGC]
NIH Molecular Libraries Screening Centers Network [MLSCN]
Assay Submitter (PI): Dr. Wei Zheng, NCGC/NIH
The Ras/extracellular-signal-regulated kinase (ERK) mitogen activated protein (MAP) kinase signaling pathway (ERK1/2 cascade) plays is a key role in transmitting signals from the cell surface to the nucleus (Nishida and Gotoh 1993; Chang and Karin, 2001). The cascade is initiated by the small G-protein Ras, which recruits Raf […], where activation occurs. Alternatively, this pathway can be activated by elevating intracellular cAMP.
Activation of the ERK pathway is essential in increased cell division and cell survival. Sustained and constitutive activation of the ERK pathway, however, has been linked to uncontrolled cell proliferation, increased cell survival, and tumor progression. Thus, the ERK has been as an attractive target for cancer chemotherapy in the past few years (Sebolt-Leopold and Herrera, 2004). Given its physiological and pathological importance, assessment of ERK phosphorylation has been broadly performed in both basic research and drug discovery. Most assays for the measurement of ERK phosphorylation use the antibody-based detection methods, such as western blot and ELISA. These assays require multiple reagent additions with cell wash steps and are not suitable for high-throughput screening.
The current cell-based ERK phosphorylation assay was performed using AlphaScreen platform. AlphaScreen is a two bead-based proximity-dependent chemical energy transfer luminescent assay platform. The assay reagents (ERK SureFire(TM) kit) were supplied from TGR BioSciences (Australia). In the presence of specific antibodies, phosphorylated ERK will bring "donor" and "acceptor" beads to a proximity range (<200 nm), and subsequently lead a chemical luminescent reaction upon exciting donor beads with 680 nm laser. To exclude the assay-related false positives, we used a biotinylated rabbit IgG to perform counter-screen. The biotinylated antibody mimics the phosphorylated ERK1/2 for bringing streptavidin coated beads and protein-A coated beads to a proximity range for the AlphaScreen detection.
NCGC Assay Protocol Summary:
HEK293 cells stably expressing type-1 vasopressin receptor (V1b) were maintained in DMEM medium (Invitrogen, Carlsbad, CA) at 37C under a humidified atmosphere containing 5% CO2 and 95% air. The medium contained 10% FBS, 2 mM L-glutamine, non-essential amino acid, pyruvate and 50 U/ml penicillin and 50 ug/ml streptomycin (Invitrogen). The aliquots of frozen cells were stored at -135C and used for the compound screening. All compounds were screened as titrations from 0.6 nM to 46 uM final concentration. Vasopressin was used to stimulate the ERK phosphorylation pathway. The ERK phosphorylation in cells was determined using an AlphaScreen assay kit provided by PerkinElmer. Data were normalized to the controls for basal activity (DMSO only) and 100% activation (25 nM vasopressin). AC50 values were determined from concentration-response data modeled with the standard Hill equation.
(1) Seed 4 ul/well of resuspended frozen HEK293 cells containing 2000 cells in white 1536-well plates for overnight with 1% FBS at 37C under a humidified atmosphere containing 5% CO2 and 95% air.
(2) Add 23 nL compounds in DMSO solution. The final titration was 0.6 nM to 46 uM.
(3) Incubate at 37C for 30 min.
(4) Dispense 0.5uL vasopressin (25 nM in final)
(5) Incubate at 37C for 5 min.
(6) Dispense 0.5uL of 1:2 diluted 5x lysis buffer.
(7) Incubate at 37C for 10 min.
(8) Dispense 1.5uL of mixture of activation buffer and reaction buffer with AlphaScreen beads (streptavidin donor beads and protein-A acceptor beads, 10 ng/well for each).
(9) Incubate at room temperature for 5 hr.
(10) Detect the assay plate in an EnVision plate reader (PerkinElmer) using the AlphaScreen detection mode.
[…]
As to `COc1ccc2[nH]cc(CCNc3ncnc4ccc(-c5ccc(C(=O)N(C)C)cc5)cc34)c2c1`, the Potency was 31.6 µM (active). Still for that read-out and setting: then `O=C(Nc1ccc(N2CCN(C(=O)c3ccco3)CC2)c(Cl)c1)c1cc2ccccc2o1`, with 7.94 µM (active). As for `Cc1sc2ncnc(Nc3ccccc3)c2c1C`, the “activity change, negative = inhibition” value is -50.7%.

For the compound `COc1ccc(C(=O)Nc2ccc(-c3ccc(C)o3)cc2)cc1S(=O)(=O)N1CCOCC1`, the Potency was 10 µM (active). Still for that read-out and setting: the result for `COc1ccc(N=C2C(=Nc3ccc(OC)cc3)N(c3ccc(OC)cc3)C(=S)N2C)cc1` reads 15.8 µM (active). The same measure, in the same setting: the result for `COc1ccc(N=C2C(=Nc3ccc(OC)cc3)N(c3ccccc3)C(=S)N2C(=O)c2ccc(Cl)cc2)cc1` reads 3.16 µM (active). The same measure, in the same setting: then `CCCN1C(=O)/C(=C2/C=Cc3ccccc3N2CC)SC1=S`, with 11.2 µM (active); and `COc1ccc(C(=O)c2ccc(Cl)c([N+](=O)[O-])c2)cc1`, with 12.6 µM (active); and `CCOC(=O)c1ccc(NC(=O)c2cccc(S(=O)(=O)N3CCOCC3)c2)cc1`, with 25.1 µM (active). With `Cn1nc(-c2ccc(Cl)cc2)nc2c(=O)n(C)c(=O)nc1-2`, the “activity change, negative = inhibition” value is 5.68%.

Regarding `Cc1ccc(NNc2c(C)nc3ccccc3nc2=O)cc1`, the “activity change, negative = inhibition” value was -19.8%.

Turning to `Cc1nc2ccccc2c2oc(C(=O)N3CCc4ccccc4C3)cc12`, the Potency is 25.1 µM (active). For the compound `Cc1sc2ncnc(Sc3nnnn3-c3ccc(Cl)cc3)c2c1C`, the “activity change, negative = inhibition” value is 24%. `COC(=O)c1cc(-c2ccc(OC)c(OC)c2)on1`: the Potency is 7.08 µM (active). Same read-out and setting: then `CCC(=O)N1CCN(c2ccc(NC(=O)c3cc4ccccc4o3)cc2Cl)CC1`, with 12.6 µM (active). On to `CCCN(CCC)S(=O)(=O)c1cccc(C(=O)Nc2ccc3c(c2)OCO3)c1`, for which the “activity change, negative = inhibition” value is -5.48% [at 57.5 µM]. Regarding `O=C(Nc1ccc(-c2cn3ccsc3n2)cc1)c1ccc(F)c(S(=O)(=O)N2CCOCC2)c1`, the Potency was 12.6 µM (active).

Take `Cc1cccc(CNc2ncnc3ccc(-c4cccnc4)cc23)c1`: the Potency was 12.6 µM (active). As to `c1ccc(Oc2nc(NCc3ccco3)nc(NCc3ccco3)n2)cc1`, the “activity change, negative = inhibition” value is -22.3% [at 57.5 µM]. The same measure, in the same setting: then `C=C[C@]1(C)CC(=O)[C@@]2(O)[C@@]3(C)C(O)CCC(C)(C)C3C(O)C(OC(C)=O)[C@@]2(C)O1` (some centres not stated), with -62.4%; and `Cc1cc(-c2ccccc2)n(-c2cc(N/N=C/c3ccccc3O)ncn2)n1`, with -78%. As for `CCCC(=O)N1CCN(c2ccc(NC(=O)c3cc4ccccc4o3)cc2Cl)CC1`, the Potency was 7.94 µM (active).
